Compound activity as filed in PubChem BioAssay.
Tau fluor counter: Counterscreen qHTS for Inhibitors of Tau Fibril Formation, Fluorescence Polarization | tau K18 P301L Alexa594 fluorescence, heparin fibrillization | hit rate 0.93% among 280,000 | Potency, µM (doses to about 57.7 µM), for inactives: top-dose activity change, negative = decrease; further: potency means the concentration at half of the fitted maximal effect; nearly all actives have a fitted effect of over 55% in size
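Human K18 P301L tau (15 uM unlabeled plus 0.24 uM Alexa 594-labeled, final) in 100 mM sodium acetate pH 7 was mixed with compound and 20 uM heparin and incubated 6 hr at 37 C.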
Coupling enz: qHTS Assay for Inhibitors of Fructose-1,6-bisphosphate Aldolase from Giardia Lamblia: Coupling assay counterscreen; AID 2472, 2010; hit rate 0.67% among 290,000; coupling enzyme system counterscreen, AmpLite Red fluorescence; activity change, negative = inhibition, % at 58.2 µM, hits read low; in the data active means activity change below about -30%
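First, compound is pin-transferred into glyceraldehyde-3-phosphate coupling-enzyme reagent at 57.5 uM final and held 10 min at RT. Next, substrate, coupling system and AmpLite Red are added. After 20 min RT, fluorescence (525/598 nm) is read.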
Tau ThT inhib: qHTS for Inhibitors of Tau Fibril Formation, Thioflavin T Binding | recombinant tau K18 P301L (four-repeat tau fragment), heparin-induced fibrillization, ThT fluorescence | Potency, µM (titrated, usually from 57.4 µM), inactives show at the highest dose activity, negative = inhibition, actives largely listed as inhibitors | hit rate 2.1% among 270,000 | AID 1460, 2008; further: potency means the concentration at half of the fitted maximal effect; nearly all actives have a fitted effect of over 55% in size
Target sequence (P10636 561-689 P618L limits assumed): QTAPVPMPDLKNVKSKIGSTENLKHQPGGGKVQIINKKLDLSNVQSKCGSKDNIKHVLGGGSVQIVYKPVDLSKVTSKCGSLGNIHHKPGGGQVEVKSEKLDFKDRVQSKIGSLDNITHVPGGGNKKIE
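Heparin-induced (20 uM) aggregation of recombinant human K18 P301L tau, 15 uM unlabeled with 0.24 uM labeled, pH 7 acetate buffer, 6 hr at 37 C with compound. Fibrils quantified by 30 uM ThT fluorescence after 1 hr ambient incubation.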
Sfp PPTase inh: qHTS Assay for Inhibitors of Bacillus subtilis Sfp phosphopantetheinyl transferase (PPTase) | hit rate 3.5% among 310,000 | Potency, µM, for inactives: largest response in the series, negative = inhibition, actives largely listed as inhibitors | Biochemical Sfp PPTase activity, qHTS;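 further: the enzyme is Sfp with the accession as filed and its product quenches rhodamine fluorescence; potency means the concentration at half of the fitted maximal effect; 0% = enzyme reaction without inhibitor and -100% = no enzyme wells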
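Buffer: 50 mM Hepes-Na pH 7.6, 10 mM MgCl2, 0.01% Nonidet P-40, 0.01% BSA. Enzyme 15 nM, pre-exposed to compound 15 min; substrates then added and fluorescence change tracked over 30 min.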
Tau FP inhib: qHTS for Inhibitors of Tau Fibril Formation, Fluorescence Polarization. Microtubule-associated protein tau (Homo sapiens), P10636. K18 P301L tau heparin fibrillization, Alexa594 FP, 6 h. Potency, µM (top dose mostly 57.7 µM), for the others: at the highest dose activity, negative = inhibition, usual class: inhibitors. hit rate 0.39% among 280,000. AID 1468, 2008; further: potency means the concentration at half of the fitted maximal effect; nearly all actives have a fitted effect of over 55% in size
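Recombinant K18 P301L […], labeled with Alexa 594 at 0.24 uM over 15 uM unlabeled; heparin inducer 20 uM final; 37 C, 6 hr; FP endpoint.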
* marks the source's active call; other numbers are inactive results; ? = inconclusive; / = no result shown; [ ] = another dose, or the depositor's remark. In the library only some 5.2% were active in any assay of this set; here they are far more common. Unless noted, the call rests on the fitted dose curve; in most records, active means well fitted curve in the direction sought with a large enough effect; inconclusive means small, poorly fitted or top-dose-only effect, or another doubt; inactive means no such curve, though single readings can be large; an effect the other way counts as inactive or inconclusive. Unless noted, on the % scale 0 is the no-effect control and ±100 the full control effect.

SMILES	Tau fluor counter	Coupling enz	Tau ThT inhib	Sfp PPTase inh	Tau FP inhib
Cc1ccc(-n2nc(C)c3c(C)cc(=O)n(CC(=O)NC(C)c4ccccc4)c32)cc1 (stereo not drawn)	4%	/	12%	/	-2%
c1cncc(-c2cncnc2NC2CCNCC2)c1	/	1	/	-6%	/
O=C(CSc1ccc(-c2cccs2)nn1)Nc1cccc(F)c1	?	/	-16%	/	?
CCOc1ccc(Nc2ncnc3c2nc2n3CCCCC2)cc1	-27%	/	?	/	5%
CC(=O)Nc1ccc(NC(=O)c2ccc3c(c2)N(Cc2cccc(Cl)c2)C(=O)c2ccccc2S3(=O)=O)cc1	?	/	-11%	/	16µM*
COCCN=C1Sc2nc3ccc(C)cc3cc2CN1Cc1cccs1	-17%	1	?	22µM*	9%
OCc1cnc(SCc2ccccc2F)n1Cc1ccc(F)cc1	-1%	/	4%	/	-8%
CCn1c(SCC(=O)N2CCN(c3ccccc3)CC2)nc2c(c1=O)SC(C)C2 (stereo not drawn)	7%	-2	4%	14%	-2%
Cc1ccc2nc(SCC(=O)Nc3ccc(F)c([N+](=O)[O-])c3)[nH]c2c1	28µM*[quencher]	0	?	-6%	-9%
CCOc1ccc(N2C(=O)/C(=C\c3ccc(O)c(OC)c3)S(=O)(=O)C2c2cccc([N+](=O)[O-])c2)cc1 (stereo not drawn)	32µM*[quencher]	3	?	4%	8%
O=C(Nc1cccc(Cl)c1)c1ccc(F)c(S(=O)(=O)NCc2ccc3c(c2)OCO3)c1	16µM*[quencher]	3	-14%	7%	?
Nc1cc2nc[nH]c2cc1N	?	-16	22µM*	6%	?
CCCCOC(=O)Sc1nc2ccccc2o1	-5%	5	?	40µM*	-3%
O=C(O)COc1ccccc1C(Nc1ccccn1)c1cc(Cl)c2cccnc2c1O (stereo not drawn)	-21%	-23	13µM*	-94%	?
COC(=O)c1ccc(NC(=O)C(=O)NCCc2csc(-c3ccc(F)cc3)n2)cc1	4%	/	3%	/	0%
Cn1cnnc1SCC(=O)c1cc2ccccc2o1	5%	2	-13%	-6%	3%
CCCC/C=C/C(NC(=O)c1ccco1)c1ccccc1 (stereo not drawn)	-7%	-2	-7%	4%	-10%
CCC(Sc1ncccc1C(=O)O)C(=O)N1CCOCC1 (stereo not drawn)	-1%	-6	-11%	50µM*	-6%
Cc1ccc(-c2nc3c(c(=O)[nH]c(=O)n3Cc3ccccc3)n2Cc2ccccc2)o1	-23%	-1	?	13µM*	?
c1ccc(N2CCN(Cc3nnc(-c4ccc5c(c4)OCO5)o3)CC2)cc1	-8%	/	-17%	/	11%
CCOC(=O)c1csc(N)c1-c1ccc([N+](=O)[O-])cc1	?	-4	/	50µM*	-10%
CCOc1ccc(Cl)cc1/C=N/NC(N)=O	5%	-39*	4%	25%	4%
Cc1ccc(N2CCN(c3nc4ccc(C(=O)c5ccccc5)cc4n4cnnc34)CC2)c(C)c1	-15%	/	2%	/	-4%
CC(=O)OC1C=C[C@@H](OC(C)=O)C1 (stereo partly drawn)	/	-1	/	-14%	/
O=C1/C(=C/c2ccc(O)c(O)c2)Oc2ccccc21	/	-10	/	?	/
